# Test results as given in PubChem BioAssay.
# Target: Tumor necrosis factor receptor superfamily member 10B (Homo sapiens) (UniProt O14763)
# Experiment: caspase-8 TRAIL sensitization, hit retest, confirmation, cell-based, NB7+caspase-8, with/without TRAIL, luminescence panel (AID 651596)
# Settings: NB7 neuroblastoma + caspase-8, TRAIL sensitization, luminescence viability, with TRAIL, mean of runs, at 10 µM, stronger effect = higher value; in the data active = activity above about 50%; inactive = the rest
# Sequence of Tumor necrosis factor receptor superfamily member 10B (Homo sapiens) (O14763 whole entry, looked up): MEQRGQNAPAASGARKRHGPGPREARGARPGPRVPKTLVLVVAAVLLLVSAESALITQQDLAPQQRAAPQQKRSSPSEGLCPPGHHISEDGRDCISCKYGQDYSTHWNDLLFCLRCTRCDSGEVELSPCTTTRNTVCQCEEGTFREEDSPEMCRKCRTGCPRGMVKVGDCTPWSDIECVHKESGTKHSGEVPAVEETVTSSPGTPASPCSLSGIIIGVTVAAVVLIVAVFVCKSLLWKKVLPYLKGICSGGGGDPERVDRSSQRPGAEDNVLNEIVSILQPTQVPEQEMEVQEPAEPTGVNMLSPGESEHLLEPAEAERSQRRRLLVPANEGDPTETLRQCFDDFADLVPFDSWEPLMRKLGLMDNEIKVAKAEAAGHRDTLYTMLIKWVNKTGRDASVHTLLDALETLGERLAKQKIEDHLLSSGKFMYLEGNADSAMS
row,SMILES,activity
1,COc1cc(NCCCCC(C)N)c2nccc(C)c2c1 (stereo unspecified),38%
2,O=C(Oc1ccc2ccccc2c1Cl)N1CCCCCC1,20.1%
3,N#Cc1ccc(C(=O)Nc2nc(-c3cccs3)c(C(=O)C(F)(F)F)s2)cc1,36.9%
4,Nc1c(-c2ccccc2)cnn1-c1ccccc1,44.6%
5,c1csc(-c2ccc(N3CCOCC3)nn2)c1,69.5%
6,COc1cc(SC)ccc1C(=O)NNC(=O)c1cc(C)oc1C,71.4%
7,C/C(=N\NC(=O)c1ccc(Cl)cc1)c1ccccn1,32.2%
8,C=CCN=c1scc(-c2ccccc2)n1/N=C/c1ccccn1,37.6%
9,CC(=O)c1cccc(NC(=O)CSc2ccc(-c3ccc4c(c3)OCO4)nn2)c1,52.1%
10,Cc1nnc(NC(=O)c2nc(S(=O)(=O)Cc3ccccc3)ncc2Cl)s1,94.5%
11,O=C(Nc1ccccn1)c1ccc2c(c1)OCCO2,49.8%
12,COc1ccc(C(=O)Nn2c(SCC(=O)N3CCC(C)CC3)nc3ccccc3c2=O)cc1,68.2%
13,CC[C@H]1CN2CCc3cc(OC)c(OC)cc3C2C[C@@H]1C[C@H]1NCCc2cc(OC)c(OC)cc21 (stereo partly specified),70%
14,CN(C)CCNC(=O)c1cccc(-c2cc(NC=O)c3ncc(-c4cccc(C(F)(F)F)c4)n3c2)c1,99.4%
15,CCN1CCN(Cc2ccc(NC(=O)c3cc(NC(=O)c4cnnc5ccccc45)cc(OC)c3)cc2C(F)(F)F)CC1,55.2%
16,CC(=O)c1c(C)[nH]c(C(=O)Nc2nc(C)cs2)c1C,80.2%
17,O=C(COc1ccc2ccccc2c1)Nc1nccs1,58%
18,Cc1nnc(NC(=O)c2ccc(S(=O)(=O)C(F)F)cc2)s1,43.1%
19,CCN(CC)c1ccc(C(=O)OCc2cc(=O)oc3cc(O)ccc23)cc1,83.8%
20,O=C(CCS(=O)(=O)c1ccccc1)Nc1ccc(-c2nc3ccccc3s2)cc1,58%
21,C=CCOC(=O)c1sc(NC(=O)c2ccco2)nc1C,39.1%

# Tested on: not listed separately
# Experiment: as above
# Settings: NB7 neuroblastoma + caspase-8, without TRAIL, luminescence viability, without TRAIL, mean of runs, at 10 µM
row,SMILES,activity
1,CN(C)c1cccc(C(=O)N/N=C/c2ccsc2)c1,40.4%
2,CNC(=S)N1N=C(c2ccccc2)CC1c1ccc(Br)cc1 (stereo unspecified),-42.7%
3,Cc1ccc(-c2cc(C(=O)N3CCOCC3)no2)cc1,65.2%
4,c1ccc2sc(NN=C3CCCCCC3)nc2c1,46.7%
5,Cc1ccc(C(=O)Nc2ccc3ccccc3n2)cc1,58.2%
6,O=C1[C@H]2[C@@H](/C=C/c3ccccc3)N3C(=O)CN(CC4CC4)C(=O)[C@@]3(Cc3ccccc3)[C@H]2C(=O)N1c1ccccc1,97.8%
7,CCC(C(=O)O/N=C(\N)c1ccc(C)cc1)c1ccccc1 (stereo unspecified),77.5%
8,CCN1CCC(O)(/C=C/c2ccc(C(C)C)cc2)C(C(=O)/C=C/c2ccc(C(C)C)cc2)C1 (stereo unspecified),82.8%
9,Cc1ccc(-c2nnc(NC(=O)c3ccco3)s2)cc1,62.7%
10,Cc1cc(-c2ccc(F)cc2)n2ncc(-c3ccccc3)c2n1,84.3%
11,O=C1Nc2ccccc2N(C(=O)c2c(F)cccc2F)C1c1nc2ccccc2[nH]1 (stereo unspecified),60.3%
12,COc1ccc(/C=C2/Sc3ccc(C(=O)NCCN4CCCCCC4)cc3NC2=O)cc1,94.7%
13,CCOc1ccc(C(=O)Nc2cc(C)ccn2)cc1,96.3%
14,COc1ccc2c(=O)cc(-c3ccccc3)n(C)c2c1,60.1%
15,Cc1ccc(NC(=O)C(=O)Nc2ccccn2)cc1,71.7%
16,O=C1C(=C(I)I)c2ccccc2-c2ccccc21,99.6%
17,O=C(NCc1cccnc1)/C(=C\c1ccc(-c2ccc(Cl)c(Cl)c2)o1)S(=O)(=O)c1ccccc1,99.2%
18,CCOC(=O)c1sc(NC(=O)c2ccccc2)cc1C,54.5%
19,Cc1ccccc1Nc1nc(N)nc(CCl)n1,96.2%
20,COc1cc(NCCCCC(C)N)c2nccc(C)c2c1 (stereo unspecified),45.6%

row,SMILES,activity
1,O=C(Oc1ccc2ccccc2c1Cl)N1CCCCCC1,12.2%
2,N#Cc1ccc(C(=O)Nc2nc(-c3cccs3)c(C(=O)C(F)(F)F)s2)cc1,37%
3,Nc1c(-c2ccccc2)cnn1-c1ccccc1,40.4%
4,c1csc(-c2ccc(N3CCOCC3)nn2)c1,69.4%
5,COc1cc(SC)ccc1C(=O)NNC(=O)c1cc(C)oc1C,70.8%
6,C/C(=N\NC(=O)c1ccc(Cl)cc1)c1ccccn1,51%
7,C=CCN=c1scc(-c2ccccc2)n1/N=C/c1ccccn1,24.8%
8,CC(=O)c1cccc(NC(=O)CSc2ccc(-c3ccc4c(c3)OCO4)nn2)c1,50%
9,Cc1nnc(NC(=O)c2nc(S(=O)(=O)Cc3ccccc3)ncc2Cl)s1,84.9%
10,O=C(Nc1ccccn1)c1ccc2c(c1)OCCO2,47.5%
11,COc1ccc(C(=O)Nn2c(SCC(=O)N3CCC(C)CC3)nc3ccccc3c2=O)cc1,67.2%
12,CC[C@H]1CN2CCc3cc(OC)c(OC)cc3C2C[C@@H]1C[C@H]1NCCc2cc(OC)c(OC)cc21 (stereo partly specified),83.4%
13,CN(C)CCNC(=O)c1cccc(-c2cc(NC=O)c3ncc(-c4cccc(C(F)(F)F)c4)n3c2)c1,99.5%
14,CCN1CCN(Cc2ccc(NC(=O)c3cc(NC(=O)c4cnnc5ccccc45)cc(OC)c3)cc2C(F)(F)F)CC1,93.9%
15,CC(=O)c1c(C)[nH]c(C(=O)Nc2nc(C)cs2)c1C,82.6%
16,O=C(COc1ccc2ccccc2c1)Nc1nccs1,55.8%
17,Cc1nnc(NC(=O)c2ccc(S(=O)(=O)C(F)F)cc2)s1,42.9%
18,CCN(CC)c1ccc(C(=O)OCc2cc(=O)oc3cc(O)ccc23)cc1,96%
19,O=C(CCS(=O)(=O)c1ccccc1)Nc1ccc(-c2nc3ccccc3s2)cc1,42.8%
20,C=CCOC(=O)c1sc(NC(=O)c2ccco2)nc1C,40.2%
